Source: PubChem BioAssay (National Center for Advancing Translational Sciences (NCATS))
RECQ1 inh-1 = RECQ1 (human) helicase inhibition; RECQ1 DNA unwinding, red fluorescence kinetic read; Potency, µM (titrated, usually from 57.3 µM), usual class: inhibitors; 0.54% of 240,000 active; AID 2549; note: nearly all actives have a fitted effect of over 30% in size
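50 nM RECQ1T1 preincubated 15 min with compound in Tris pH 8.0 buffer with MgCl2, DTT, Tween-20 and 2.5 ug/ml poly(dI-dC); started with 200 nM TAMRA/BHQ-2 forked duplex and 2 mM ATP. Unwinding read as fluorescence (525/598 nm), two reads 2 h apart.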
APE1 inh-1 = blocks human APE1 abasic DNA cleavage. P27695. recombinant APE1, TAMRA/BHQ-2 abasic DNA cleavage fluorescence. Potency, µM (series often up to 65.8 µM), most hits filed as inhibitors. 0.35% of 350,000 active. AID 2517; note: nearly all actives have a fitted effect of over 55% in size
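Incision of a quenched TAMRA/BHQ-2 THF abasic-site duplex (50 nM) by 0.75 nM APE1, after 15 min compound preincubation, measured as fluorescence increase over three 60 s reads. Values normalized to buffer, DMSO and NSC13755 control wells.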
BLM helicase inh-1 = blocks DNA unwinding by human BLM helicase. AID 2528. P54132. Potency, µM (doses to about 56.1 µM), usual class: inhibitors. 0.2% of 350,000 active. recombinant BLM DNA unwinding, fluorescence dequenching; note: nearly all actives have a fitted effect of over 35% in size
ERG-DNA inh = ERG Ets/DNA interaction inhibition; Potency, µM (highest dose often 76.9 µM), hits mostly inhibitors; 0.028% of 370,000 active; fluorescence polarization, His-ERG Ets domain / labelled DNA; AID 624246; active = well fitted inhibition curve with a large enough effect in the polarisation, with a control signal flat; inconclusive = small, poorly fitted or top-dose-only effect, or effect the other way, or a change in a side signal; inactive = no such curve, though single readings can be large or run the other way; the % refers to the polarisation;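 note: polarization taken with two DNA probes labelled with fluorescein and Texas red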
Target sequence (P11308 whole entry, looked up, the tested form may be a part): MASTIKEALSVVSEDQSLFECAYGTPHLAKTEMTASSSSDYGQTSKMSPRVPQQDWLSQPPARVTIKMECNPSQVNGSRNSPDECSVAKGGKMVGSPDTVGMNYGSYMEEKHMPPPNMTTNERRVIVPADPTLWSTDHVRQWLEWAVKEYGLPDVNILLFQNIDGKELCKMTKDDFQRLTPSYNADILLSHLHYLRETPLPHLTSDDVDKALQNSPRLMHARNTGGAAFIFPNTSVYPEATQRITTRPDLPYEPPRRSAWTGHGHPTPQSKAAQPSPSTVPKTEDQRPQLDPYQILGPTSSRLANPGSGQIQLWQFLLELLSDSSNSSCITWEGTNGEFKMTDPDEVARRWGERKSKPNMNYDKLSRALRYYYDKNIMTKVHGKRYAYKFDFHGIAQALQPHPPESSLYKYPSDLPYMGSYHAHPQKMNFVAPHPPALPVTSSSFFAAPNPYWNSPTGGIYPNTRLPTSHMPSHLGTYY
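His-tagged ERG Ets domain (1 uM in the protein solution; 300mM KCl, 50mM Tris-HCl, 1mM EDTA, 1mM DTT, pH 7.5) received compound, then a probe mix of 5 nM fluorescein-DNA and 100nM Texas-615-DNA. Fluorescence polarization was read for both dyes.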
GCN5L2 inh = blocks human GCN5L2 histone acetyltransferase. Q92830. GCN5L2 HAT assay, ThioGlo1 CoA-SH fluorescence. Potency, µM (doses to about 58.9 µM), actives largely listed as inhibitors. 0.21% of 390,000 active
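Compounds, pin-transferred from DMSO stocks, meet 20nM GCN5L2 for 15 min before the reaction begins with H3(1-25) peptide (75uM) and acetyl-CoA (70uM). Thiol-reactive ThioGlo1 reports CoA release over 20 min at room temperature.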
WRN helicase inh-1 = WRN helicase (human) inhibition. AID 651768. WRN helicase unwinding, fluorescent forked duplex, kinetic. 0.46% of 360,000 active. Potency, µM (top dose mostly 114 µM), usual class: inhibitors; note: nearly all actives have a fitted effect of over 55% in size
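WRN at 20 nM final preincubated with compound 15 min at room temperature; reaction started with 100 nM fluorophore/quencher forked duplex oligonucleotide and 2 mM ATP final. Unwinding followed kinetically by red fluorescence (ex 525, em 598 nm).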
APE1 dye cs = counter-screen for APE1 inhibitors: DNA dye displacement; shares compounds with APE1 inh-1; DNA fluorescent dye displacement counterscreen, fluorescence; Potency, µM (doses to about 28.5 µM), actives largely listed as inhibitors; 7% of 480 active; AID 2564;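 note: loss of thiazole orange fluorescence as the dye is displaced from duplex DNA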
EndoIV counter = blocks E. coli endonuclease IV DNA cleavage. AID 2565. E. coli Endo IV, fluorogenic AP-site DNA cleavage. shares compounds with APE1 inh-1. 4% of 560 active. Potency, µM (highest dose often 27.1 µM), most hits filed as inhibitors
APE1 inh-2 = APE1 (human) endonuclease inhibition, confirmation. shares compounds with APE1 inh-1. purified APE1, fluorogenic abasic-site DNA cleavage. Potency, µM (titrated, usually from 57.1 µM), hits mostly inhibitors. 44% of 750 active. AID 2572; note: nearly all actives have a fitted effect of over 30% in size
APE1 FP inh = displaces DNA from human APE1 in FP assay | 7% of 480 active | Potency, µM (doses to about 28.5 µM), actives largely listed as inhibitors | AID 2573 | APE1 binding to TAMRA-labelled double-stranded DNA, fluorescence polarization displacement | shares compounds with APE1 inh-1
BLM inh = confirmation of inhibitors of human Bloom syndrome helicase BLM | shares compounds with BLM helicase inh-1 | BLM DNA unwinding, fluorescence quenching, biochemical | Potency, µM, hits mostly inhibitors | 40% of 220 active | AID 2585;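 note: strand separation dequenches TAMRA so unwinding raises red fluorescence; series mostly up to about 69 µM; nearly all actives have a fitted effect of over 45% in size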
RECQ1 inh-2 = confirmation of human RECQ1 helicase inhibitors; shares compounds with RECQ1 inh-1; recombinant RECQ1 DNA unwinding, red fluorescence; Potency, µM (series often up to 119 µM), hits mostly inhibitors; 15% of 1,100 active; note: nearly all actives have a fitted effect of over 50% in size
WRN helicase inh-2 = confirmation of human WRN helicase inhibitors. Potency, µM (top dose mostly 57.1 µM), usual class: inhibitors. shares compounds with WRN helicase inh-1. WRN helicase DNA unwinding, fluorescence kinetic. 63% of 610 active; note: nearly all actives have a fitted effect of over 65% in size
TO displacement = counter-screen for WRN helicase inhibitors: DNA binding; shares compounds with WRN helicase inh-1; thiazole orange DNA binding displacement, fluorescence; Potency, µM (highest dose often 57.1 µM), actives largely listed as inhibitors; 10% of 610 active; AID 720499;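 note: drop in dye fluorescence marks compound binding to DNA; nearly all actives have a fitted effect of over 60% in size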
BLM helicase inh-2 = blocks human BLM helicase in WRN counterscreen. shares compounds with WRN helicase inh-1. Recombinant BLM helicase DNA unwinding, red fluorescence. Potency, µM (top dose mostly 57.1 µM), actives largely listed as inhibitors. 60% of 610 active. AID 720503; note: nearly all actives have a fitted effect of over 60% in size
Each line names hits and unclear results; the compound was inactive in the other large screens (follow-up assays come after a bar, where shown). Sampled rows, rich in hits. Any-hit rate of the full collection: about 0.88%. Unless noted, calls come from the whole dose curve; as a rule, active = well fitted curve in the direction sought with a large enough effect; inconclusive = small, poorly fitted or top-dose-only effect, or another doubt; inactive = no such curve, though single readings can be large; an effect the other way counts as inactive or inconclusive.

Nc1nonc1-c1nc2ccccc2n1CC(=O)N/N=C/c1ccc(-c2cccc(C(=O)O)c2)o1	APE1 inh-1 inconclusive, BLM helicase inh-1 inconclusive, WRN helicase inh-1 39.8µM | APE1 dye cs inactive | EndoIV counter inactive | APE1 inh-2 12.6µM | APE1 FP inh inactive | WRN helicase inh-2 24.1µM | TO displacement inconclusive | BLM helicase inh-2 24.1µM
COc1ccc2cc3cc(C(=O)NCc4cccs4)oc3nc2c1	WRN helicase inh-1 39.8µM | APE1 inh-2 inactive | WRN helicase inh-2 24.1µM | TO displacement inactive | BLM helicase inh-2 15.2µM
CN1CCN(C(=S)NC(=O)c2ccc(Br)cc2)CC1	none
Cc1ccc(CSc2nnc(SCC(=O)N/N=C/c3c[nH]c4ccccc34)s2)cc1	RECQ1 inh-1 inconclusive, WRN helicase inh-1 inconclusive | APE1 inh-2 inactive
Oc1ccc(-c2cn3c(n2)SCC3)cc1O	RECQ1 inh-1 2.51µM, APE1 inh-1 1.58µM, BLM helicase inh-1 15.8µM, WRN helicase inh-1 4.74µM | APE1 dye cs inactive | EndoIV counter inactive | APE1 inh-2 12.6µM | APE1 FP inh inactive | BLM inh inconclusive | RECQ1 inh-2 7.08µM | WRN helicase inh-2 inconclusive | TO displacement inactive | BLM helicase inh-2 17.1µM
C[C@H]1CN([C@@H](C)CO)C(=O)CCCn2cc(nn2)CO[C@@H]1CN(C)C(=O)Nc1ccc2c(c1)OCO2	none (no result: RECQ1 inh-1, APE1 inh-1, BLM helicase inh-1, ERG-DNA inh, GCN5L2 inh)
COC(=O)c1ccccc1NC(=O)c1noc2c1CCC2	RECQ1 inh-1 inconclusive, APE1 inh-1 inconclusive, BLM helicase inh-1 inconclusive, GCN5L2 inh inconclusive, WRN helicase inh-1 inconclusive | APE1 dye cs inconclusive | EndoIV counter inactive | APE1 inh-2 11.2µM | APE1 FP inh inconclusive | RECQ1 inh-2 inconclusive | WRN helicase inh-2 17.1µM | TO displacement inactive | BLM helicase inh-2 4.82µM
COc1ccc(NC(=O)c2cc3c(-c4ccc(OC)c(OC)c4)nn(C)c3s2)cc1OC	APE1 inh-1 inconclusive, BLM helicase inh-1 inconclusive, ERG-DNA inh inconclusive, WRN helicase inh-1 11.9µM | APE1 dye cs inactive | EndoIV counter 11.2µM | APE1 inh-2 12.6µM | APE1 FP inh inactive | WRN helicase inh-2 13.6µM | TO displacement inactive | BLM helicase inh-2 13.6µM
COc1ccc(C2=NN(C(C)=O)C(c3cn(-c4ccccc4)nc3-c3cccs3)C2)cc1 (centres undefined)	none (no result: RECQ1 inh-1, APE1 inh-1, WRN helicase inh-1)
